# Assay results as given in PubChem BioAssay (NCI).
# About 83,000 compounds went through this panel and 20% of them were active in at least one assay; those are over-represented in the sample as a whole.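 In brief: 96-well plates, 48 h treatment, single concentration, percent growth endpoint.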 Active and inactive are the calls of the source. Rule for the calls: active = growth percent below 10; inactive = the rest.
# Tested on: HL-60(TB) leukemia
# Test: NCI-60 one-dose screen, 48 h (100 = growth as untreated, 0 = no growth, -100 = all killed)
# Conditions: 10 µM unless noted
row,SMILES,growth
1,CCC(C)(C)c1cc(O)c(C(C)(C)CC)cc1O,-9.67% (active)
2,Clc1cc(Cl)c(Cl)c(-c2nnc(SCc3ccncc3Br)o2)c1,88.8% (inactive)
3,COc1ccc2c(c1)OC(N(C(C)=O)C(C)=O)=C(C#N)C2c1ccc(F)cc1 (stereo not drawn),-18.9% (active)
